Screen size: about 69,000 compounds; about 8,600 (12%) showed an effect of 50% or more. The full list was thinned out, with strong results kept by preference.

The experiment has as its system Plasmodium berghei. Briefly: Screen against P. berghei liver stage (PbLuc), transformed with Luciferase, at 10uM. In kind it is functional, HepG2. To be noted: tested at 10 uM.
Regarding `O=C(C1CC1)N1CCOC2(CCNCC2)C1`, the INHIBITION is on record as 36.7%.
As for `COCC1c2c(cnn2C)CCN1Cc1ccc(F)cc1` (stereo unspecified), the figure is 21.6%; as for `COCCN1CCC2(CC1)CC(COC)N(c1ncccn1)C2` (stereo unspecified), 23.5%; as for `CC(C)CC(N)C1=NC(=C2N=CN=N2)NO1` (stereo unspecified), 37.7%.
As for `CC(C)N1CCn2c(COCC3CCOCC3)cnc2C1C` (stereo unspecified), the figure is 39.4%; as for `Cc1ccc(CN2CC[C@@H]3[C@@H]2CCN3C(=O)Cc2cccs2)o1`, 93.7%.
In the case of `Cn1ccnc1C1CCCN(C(=O)c2ccc3nccnc3c2)C1` (stereo unspecified), the INHIBITION is reported as 6.11%.
Take `Cc1ccc(C(=O)NCCCNc2ccc(C(F)(F)F)cn2)cc1`: the INHIBITION was determined as 51.85%.
As for `O=C(CCN1CCc2ccccc21)N1CC(C(=O)N2CCOCC2)C1`, the figure is 25.6%; as for `O=C1C[C@H]2[C@@H](CCN2C(=O)Cc2cccs2)N1Cc1ccncc1`, 37.1%.
With `O=C(c1cnccn1)N1C[C@@H]2OCC(=O)N(CC3CCCCC3)[C@@H]2C1`, the INHIBITION was 26.4%.
With `Cn1nc(COCC2CC2)c2c1CN(C(=O)c1ccno1)CC2`, the INHIBITION was determined as 8.85%.
For the compound `Cc1nc2n(n1)CC(Nc1nc(C(F)(F)F)nc3ccccc13)CC2` (stereo unspecified), the INHIBITION is on record as -59.3%.
As for `CCCNCc1ccc(OCc2ccc3c(c2)OCCO3)cc1`, the figure is 25.1%; as for `Cc1noc(C)c1CN1CCC[C@]2(C[C@@H](Oc3ccccn3)CO2)C1`, 87%.
On to `COCC(=O)N1CC[C@@H]2O[C@@H](COCc3csc(C)n3)CC[C@@H]21`, for which the INHIBITION is on record as 27.3%.
Take `O=C1CCCN1CCCC(=O)N1CCC2(CC1)[C@H](O)C[C@@H]2O`: the INHIBITION stood at 9.56%.
As for `O=c1c2cnc(N3CCCCC3)nc2ccn1Cc1ccco1`, the figure is -33.7%; as for `N#Cc1ccc(C2CC(=O)Nc3c(C(=O)O)nsc32)cc1` (stereo unspecified), -38.7%; as for `CC(=O)NCC(=O)NCC1(O)CCN(c2cnccn2)C1` (stereo unspecified), 42.25%.
For `N#Cc1cccc(C(=O)N2CC[C@H]3[C@H]2CCN3CC2CCOCC2)c1`, the INHIBITION turned out to be 34.6%.
In the case of `CCC(C)NS(=O)(=O)c1ccc(C(=O)N(C)C2(C#N)CCC2)cc1` (stereo unspecified), the INHIBITION is on record as 46.3%.
The value for `CCCc1cncnc1N1CCC(NCCc2nc(O)cc(O)n2)CC1` was 8.23%; that for `CN1CCCC2(CC1)CCN(C(=O)CCc1ccccc1F)CC2` was 80%; that for `CCn1cc(CN2CCCCC2CCn2ccnc2C)cc1C#N` (stereo unspecified) was 29.2%.
The value for `COCC(=O)NCc1cccc(Br)c1` was 3.81%; that for `Cc1cnn(CC2CN(CCCS(=O)(=O)N(C)C)CCO2)c1` (stereo unspecified) was 77.8%.
For the compound `CCn1ccnc1CN1CCN(C(C)C(=O)N2CCCCCC2)CC1` (stereo unspecified), the INHIBITION is 30.6%.
Turning to `COCC(C)(C#N)NC(=O)c1cn(-c2cccc(Cl)c2F)nn1` (stereo unspecified), the INHIBITION is reported as 55.6%.
For `CC(=O)N1CCc2nnc(C3CCCCN3CC3CC3)n2CC1` (stereo unspecified), the INHIBITION amounted to 3.91%.
As to `OCc1cccc(OCc2ccon2)c1`, the INHIBITION amounted to 36.8%.
Consider `O=C(NCCNC1CCCCC1)c1cccs1`, for which the INHIBITION is -2.11%.
`Cc1csc(C2CCCCN2C(=O)c2cc(Cl)c[nH]2)n1` (stereo unspecified): the INHIBITION is reported as -19.4%.
As for `COc1cccc(SCC(=O)N2CCCC(N3CCCC3=O)C2)c1` (stereo unspecified), the figure is 15.5%; as for `Cc1nn(C)c2ncc(C(=O)N3CCNC(=O)C3)cc12`, 1.86%; as for `Cn1cc(CN2CCC(Cn3cc(-c4ccccc4)nn3)CC2)cn1`, 48.8%.
In the case of `Cc1cnn(CCNCC(O)COc2c(C)ccc(C)c2C)c1` (stereo unspecified), the INHIBITION came out at 52.7%.
The value for `COCC(NC(=O)c1ccco1)c1cccc(C(F)(F)F)c1` (stereo unspecified) was -31.6%.
With `COCCCC1CCCCN1C(=O)c1ccc(SCCO)cc1` (stereo unspecified), the INHIBITION amounted to 52.6%.
In the case of `CC(C)(CN1CCC(Cc2ccc(CO)cc2)C1)N1CCOCC1` (stereo unspecified), the INHIBITION worked out at 23.5%.
On to `CCCc1nc(N2CCCN3CCC[C@H]3C2)c2cnn(C)c2n1`, for which the INHIBITION was determined as 27.7%.
As for `CCOCCN1CCN(Cc2csc(-c3cnn(C)c3)n2)CC1`, the figure is -22.1%; as for `CCc1ccccc1OCCNCCc1c[nH]cn1`, 51.3%.
The value for `COc1ccc(C2CCCN2S(=O)(=O)N(C)C)cc1` (stereo unspecified) was -45.2%; that for `COCC1c2nnn(CC3CC3)c2CCN1Cc1ccncc1` (stereo unspecified) was 4.68%.
Consider `CC(=O)N1CCN(C(=O)c2cnn(-c3ccccc3Cl)c2)CC1`, for which the INHIBITION was 56.1%.
In the case of `CC(=O)NC[C@]1(O)CCN(C(=O)c2ccc3c(c2)OCO3)C[C@H]1O`, the INHIBITION is 59%.
As for `Cn1ccnc1CN1CCc2onc(COCC3CC3)c2C1`, the figure is 19.6%; as for `CCC(O)CN1CCN(C(=O)c2ccc(N(C)C)nn2)CC1` (stereo unspecified), -26.6%.
In the case of `COC(=O)CN(CC1CCOC1)C1CC1` (stereo unspecified), the INHIBITION was 50.5%.
As for `Cc1noc(C)c1CN(C)Cc1cnc(N2CCOCC2)nc1`, the figure is 39.4%; as for `CCCc1ccc(C(C)Nc2ncnc3c2CCNC3)cc1` (stereo unspecified), 74.7%; as for `CN(CCSc1ccccc1)C(=O)C(c1cccnc1)N1CCOCC1` (stereo unspecified), 19.4%.
As for `COc1cc(CN(C)Cc2cccnc2)c(SC)cc1OC`, the INHIBITION is 54.7%.
Turning to `Cc1n[nH]c(-c2ccc(NC(=O)C(C)N3CCN(C)CC3)cc2)n1` (stereo unspecified), the INHIBITION is on record as -27.4%.
As for `CCOC1COC2(CCN(Cc3cccc(C)n3)CC2)C1` (stereo unspecified), the figure is 25.6%; as for `Cc1nc(C2CCCN2CC(=O)N(C)Cc2ccsc2)no1` (stereo unspecified), 13.3%; as for `Cc1ccc(-c2cc(CNC(=O)N3CCSCC3)on2)cc1`, -5.25%.
As for `CC(=O)NCCCNC(=O)N(C)C(C)Cc1ccc(Cl)cc1` (stereo unspecified), the INHIBITION is -6.99%.
Turning to `Cc1ccc(OCCN2CCC(c3ccnn3CCO)CC2)cc1`, the INHIBITION is reported as 19.6%.
Take `Cc1ccc(CNC(=O)N2CCOCC2C2CC2)cc1F` (stereo unspecified): the INHIBITION is listed as 49.3%.
For the compound `CNC(=O)CN1CC[C@H]2CN(C(=O)c3ccc(C)cc3)C[C@H]2C1`, the INHIBITION is reported as -99.2%.
Turning to `O=c1[nH]c(NCc2cccc(OC(F)F)c2)nc2c1CCNC2`, the INHIBITION came out at 88%.
As for `Cc1cc(N2CCCC3(CN(C)C(=O)O3)C2)c2cc3c(cc2n1)OCO3` (stereo unspecified), the figure is 28.6%.
Turning to `CN(C)C(c1ccccn1)C1CCC(CNC(=O)C2CC2)CC1` (stereo unspecified), the INHIBITION is -103%.
Consider `CC1CCN(CC(O)CNc2ccc(Cl)cn2)CC1` (stereo unspecified), for which the INHIBITION is 35.6%.
As to `CNc1cc(C(=O)N(C)Cc2cc(-c3cccs3)n[nH]2)ccn1`, the INHIBITION is given as 47.6%.
The value for `CCCc1nnc(N2C[C@@H](C)[C@@](C)(O)C2)s1` was 9.96%.
Take `O=C(NCCNc1cc(N2CCCC2)cnn1)Nc1ccccc1F`: the INHIBITION came to 53.8%.
In the case of `COCCN1CCc2c(CNC(=O)c3nccn3C)cncc2C1`, the INHIBITION was 43.9%.
Turning to `CCC(C)NC(=O)c1sccc1-n1cnnn1` (stereo unspecified), the INHIBITION is -5.22%.
`CN1CCOC(CNCc2coc(-c3cccc(Cl)c3)n2)C1` (stereo unspecified): the INHIBITION is recorded as 33.7%.
Turning to `O=C(NC1CCCN(CCCc2ccccc2)C1)c1ccc(Cl)s1` (stereo unspecified), the INHIBITION came out at 35.1%.
The value for `CO[C@H]1CN(C(=O)c2ccc(-c3ccccc3)[nH]2)CC[C@H]1N` was -22.4%; that for `CC(C)c1nn2c(-c3cnn(C)c3)nnc2s1` was -14.2%; that for `CN(CCc1ccncc1)C1CCCN(Cc2noc(C3CC3)n2)C1` (stereo unspecified) was 14.8%.
Turning to `Cc1cc(Nc2ccccn2)nc(C2CCCN(CCO)C2)n1` (stereo unspecified), the INHIBITION was 17.4%.
In the case of `CC1(c2ncc(CN3CCN(c4ncccn4)CC3)cn2)CCCCO1` (stereo unspecified), the INHIBITION is 23.15%.
Consider `CC(C)c1cc(NC(=O)CN2CCC(N3CCCCC3)CC2)on1`, for which the INHIBITION turned out to be 74.1%.
The value for `CC(C)(C)NC(=O)CNc1ccc(Br)cn1` was 25.4%; that for `Cn1nc(C(=O)NC2CCCC2)cc1NC(=O)C1CC1` was -22.8%.
The value for `O=c1cccnn1CC1CN(Cc2ccsc2)Cc2nccn2C1` (stereo unspecified) was 40.4%; that for `Cn1nc(C(=O)N2CC(Oc3nc4c(Cl)cccc4s3)C2)ccc1=O` was 29.6%; that for `CN1[C@@H](C(=O)NCC2CC2)C[C@@H]2CN(Cc3ccsc3)C[C@@H]21` was -9.74%.
For `O=C(COCc1ccccc1)N1CCCC1c1noc(C2CC2)n1` (stereo unspecified), the INHIBITION is recorded as 7.27%.
For `CCN(C)C(=O)CCN(C)Cc1cnc(C)s1`, the INHIBITION was found to be 50.4%.
As for `CC(C)[C@@H]1CN(CCOc2ccccc2)C[C@H]1NS(=O)(=O)N(C)C`, the INHIBITION is 33.2%.
Take `COCCN1C(=O)CCC12CCC(NCc1cccc(C)n1)CC2` (stereo unspecified): the INHIBITION was 41%.
`CNc1cc(CNC(=O)c2ccnc(OC)c2)nc(-c2ccncc2)n1`: the INHIBITION came to 32.3%.
The value for `O=C(CC1CC1)NC[C@]12COC[C@H]1CN(c1ncc(F)cn1)C2` was 1.48%; that for `Cc1cccc(C2(O)CCN(C(=O)c3ccc(N(C)C)cc3)CC2)c1C` was 33.1%; that for `COC(=O)c1cccc(C(=O)N(C)Cc2ccsc2)c1` was 13.8%.
Take `Cc1nn(C)c(C)c1S(=O)(=O)NCC(C)(O)c1ccc2c(c1)OCO2` (stereo unspecified): the INHIBITION is listed as 34.3%.
Consider `CCS(=O)(=O)c1nnc([C@@H](N)Cc2ccccc2)o1`, for which the INHIBITION came to 11.6%.
Take `CC1c2ncc(Cn3cncn3)n2CCN1C(=O)c1cscn1` (stereo unspecified): the INHIBITION is -6.3%.
In the case of `COc1ccccc1CN1C[C@@H]2COC[C@]2(COc2cccnc2)C1`, the INHIBITION is listed as -8.94%.
Take `COc1ccc(CN2CCCC2)cc1Oc1cccc(C#N)n1`: the INHIBITION stood at 57.5%.
As to `Cc1noc([C@H]2C[C@@H]3CCN(c4nnc(C)s4)C[C@H]3O2)n1`, the INHIBITION is listed as 39.5%.
With `Cc1ccc(C(=O)N2C[C@H](N3CCOCC3)[C@@H]3OCCC[C@@H]32)cn1`, the INHIBITION is listed as 50.3%.
Consider `O=C(c1ccc(C2CCNC2)cc1)N1CCC(N2CCC(O)CC2)CC1` (stereo unspecified), for which the INHIBITION is given as -8%.
Regarding `CCC1=N[C@@]2(CC[C@@H]3CN(C(=O)NCc4cccc(F)c4)C[C@@H]32)C(=O)N1`, the INHIBITION is listed as 39.2%.
